Reference: PubChem BioAssay AID1159580 (chemical genetic matrix, 2015)
“And” between values parts separate entries of the source, which are not always exact repeats. Identical values can stand only once. The campaign covered roughly 5,500 compounds. About 2,000 (36%) were called active. About 18% were inconclusive and are not listed. Cut-off read from the data, not from the text of the source: active = normalized growth mostly below about 0.91 (no sharp cut-off); inconclusive = no clear call, values can overlap the other calls; inactive = mostly above about 0.92. This is one part of the list.

Assay: chemical genetic growth profiling, strain panel (AID 1159580);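 note: tested at 20 µM; growth read once vehicle control cultures reached saturation at 30 °C; 1 = growth at the plate median or of vehicle wells; lower values mean less growth of the strain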
Details: growth OD

Measured: normalized growth

OCCN1CCN(CCCN2c3ccccc3Sc3ccc(Cl)cc32)CC1
inactive: S. cerevisiae deletion strains, locus YJR075W, strain HOC1, stronger effect = lower value 1 | S. cerevisiae deletion strains, locus YKL009W, strain mrt4, stronger effect = lower value 0.982 | S. cerevisiae deletion strains, locus YKL068W, stronger effect = lower value 0.999 | S. cerevisiae deletion strains, locus YKL085W, strain MDH1 (second series), stronger effect = lower value 1 | S. cerevisiae deletion strains, locus YKL085W, strain MDH1, stronger effect = lower value 1 | S. cerevisiae deletion strains, locus YKL160W, strain elf1, stronger effect = lower value 0.996 | S. cerevisiae deletion strains, locus YKL190W, strain CNB1, stronger effect = lower value 1.01 | S. cerevisiae deletion strains, locus YKR001C, strain vps1, stronger effect = lower value 1.03 | S. cerevisiae deletion strains, locus YKR026C, strain gcn3, stronger effect = lower value 1 | S. cerevisiae deletion strains, locus YKR091W, strain srl3, stronger effect = lower value 1 | S. cerevisiae deletion strains, locus YLL001W, strain dnm1, stronger effect = lower value 1.01 | S. cerevisiae deletion strains, locus YLL026W, stronger effect = lower value 0.999 | S. cerevisiae deletion strains, locus YLL041C, strain sdh2, stronger effect = lower value 1 | S. cerevisiae deletion strains, locus YLR027C, strain aat2, stronger effect = lower value 1 | S. cerevisiae deletion strains, locus YLR039C, strain RIC1, stronger effect = lower value 1.24 | S. cerevisiae deletion strains, locus YLR058C, strain SHM2, stronger effect = lower value 1.01 | S. cerevisiae deletion strains, locus YLR102C, strain apc9, stronger effect = lower value 0.991 | S. cerevisiae deletion strains, locus YLR113W, strain HOG1, stronger effect = lower value 0.98 | S. cerevisiae deletion strains, locus YLR221C, strain rsa3, stronger effect = lower value 1 | S. cerevisiae deletion strains, locus YLR258W, strain gsy2, stronger effect = lower value 1 | S. cerevisiae deletion strains, locus YLR262C, strain YPT6 (second series), stronger effect = lower value 1.06 | S. cerevisiae deletion strains, locus YLR262C, strain YPT6, stronger effect = lower value 1.32 | S. cerevisiae deletion strains, locus YLR268W, strain sec22, stronger effect = lower value 0.935 | S. cerevisiae deletion strains, locus YLR320W, strain mms22, stronger effect = lower value 0.964 | S. cerevisiae deletion strains, locus YLR330W, strain CHS5, stronger effect = lower value 1.01 | S. cerevisiae deletion strains, locus YLR342W, strain FKS1 (second series), stronger effect = lower value 0.958 | S. cerevisiae deletion strains, locus YLR342W, strain FKS1, stronger effect = lower value 0.994 | S. cerevisiae deletion strains, locus YLR357W, strain rsc2, stronger effect = lower value 0.983 | S. cerevisiae deletion strains, locus YLR370C, strain arc18, stronger effect = lower value 1 | S. cerevisiae deletion strains, locus YLR371W, strain rom2, stronger effect = lower value 0.992 | S. cerevisiae deletion strains, locus YLR384C, strain iki3, stronger effect = lower value 1 | S. cerevisiae deletion strains, locus YLR418C, strain cdc73, stronger effect = lower value 0.894 | S. cerevisiae deletion strains, locus YML016C, strain PPZ1, stronger effect = lower value 1.02 | S. cerevisiae deletion strains, locus YML032C, strain rad52, stronger effect = lower value 0.961 | S. cerevisiae deletion strains, locus YML120C, strain ndi1, stronger effect = lower value 1 | S. cerevisiae deletion strains, locus YML124C, strain tub3, stronger effect = lower value 0.991 | S. cerevisiae deletion strains, locus YMR058W, strain fet3, stronger effect = lower value 0.995 | S. cerevisiae deletion strains, locus YMR078C, strain ctf18, stronger effect = lower value 0.986 | S. cerevisiae deletion strains, locus YMR125W, strain sto1, stronger effect = lower value 1.01 | S. cerevisiae deletion strains, locus YMR129W, stronger effect = lower value 1 | S. cerevisiae deletion strains, locus YMR205C, strain PFK2, stronger effect = lower value 0.977 | S. cerevisiae deletion strains, locus YMR223W, strain ubp8, stronger effect = lower value 0.984 | S. cerevisiae deletion strains, locus YMR231W, strain pep5, stronger effect = lower value 1 | S. cerevisiae deletion strains, locus YMR263W, strain SAP30, stronger effect = lower value 1 | S. cerevisiae deletion strains, locus YMR307W, strain GAS1, stronger effect = lower value 1.1 | S. cerevisiae deletion strains, locus YNL067W, strain RPL9B, stronger effect = lower value 0.989 | S. cerevisiae deletion strains, locus YNL071W, strain lat1, stronger effect = lower value 1.01 | S. cerevisiae deletion strains, locus YNL128W, strain TEP1, stronger effect = lower value 1 | S. cerevisiae deletion strains, locus YNL153C, strain GIM3, stronger effect = lower value 0.983 and 0.891 | S. cerevisiae deletion strains, locus YNL175C, strain NOP13, stronger effect = lower value 1.03 | S. cerevisiae deletion strains, locus YNL183C, strain NPR1, stronger effect = lower value 0.947 | S. cerevisiae deletion strains, locus YNL197C, strain WHI3, stronger effect = lower value 1.02 | S. cerevisiae deletion strains, locus YNL209W, strain ssb2, stronger effect = lower value 0.997 | S. cerevisiae deletion strains, locus YNL224C, strain SQS1, stronger effect = lower value 1.02 | S. cerevisiae deletion strains, locus YNL233W, strain BNI4, stronger effect = lower value 0.986 | S. cerevisiae deletion strains, locus YNL248C, strain rpa49, stronger effect = lower value 0.998 | S. cerevisiae deletion strains, locus YNL250W, strain rad50, stronger effect = lower value 0.985 | S. cerevisiae deletion strains, locus YNL271C, strain bni1, stronger effect = lower value 0.996 | S. cerevisiae deletion strains, locus YNL298W, strain CLA4, stronger effect = lower value 0.976 | S. cerevisiae deletion strains, locus YNL307C, strain MCK1, stronger effect = lower value 0.973 | S. cerevisiae deletion strains, locus YNL322C, strain KRE1 (second series), stronger effect = lower value 1 | S. cerevisiae deletion strains, locus YNL322C, strain KRE1, stronger effect = lower value 1.01 | S. cerevisiae deletion strains, locus YNR049C, strain mso1, stronger effect = lower value 1.01 | S. cerevisiae deletion strains, locus YNR052C, strain pop2, stronger effect = lower value 1 | S. cerevisiae deletion strains, locus YOL006C, strain TOP1, stronger effect = lower value 1.01 | S. cerevisiae deletion strains, locus YOL012C, strain htz1 0.889 | S. cerevisiae deletion strains, locus YOL147C, strain pex11, stronger effect = lower value 0.992 | S. cerevisiae deletion strains, locus YOR001W, strain rrp6, stronger effect = lower value 0.976 | S. cerevisiae deletion strains, locus YOR061W, strain CKA2, stronger effect = lower value 1.02 | S. cerevisiae deletion strains, locus YOR069W, strain VPS5, stronger effect = lower value 1.01 | S. cerevisiae deletion strains, locus YOR070C, strain gyp1, stronger effect = lower value 0.994 | S. cerevisiae deletion strains, locus YOR080W, strain dia2, stronger effect = lower value 1 | S. cerevisiae deletion strains, locus YOR083W, strain WHI5 (second series), stronger effect = lower value 0.973 | S. cerevisiae deletion strains, locus YOR083W, strain WHI5, stronger effect = lower value 0.991 | S. cerevisiae deletion strains, locus YOR106W, strain vam3, stronger effect = lower value 0.962 | S. cerevisiae deletion strains, locus YOR136W, strain idh2, stronger effect = lower value 0.998 | S. cerevisiae deletion strains, locus YOR144C, strain elg1, stronger effect = lower value 1 | S. cerevisiae deletion strains, locus YOR184W, strain ser1, stronger effect = lower value 0.985 | S. cerevisiae deletion strains, locus YOR231W, strain MKK1, stronger effect = lower value 0.997 | S. cerevisiae deletion strains, locus YOR265W, strain rbl2, stronger effect = lower value 0.998 | S. cerevisiae deletion strains, locus YOR270C, strain vph1, stronger effect = lower value 1.04 | S. cerevisiae deletion strains, locus YOR290C, strain snf2, stronger effect = lower value 0.968 | S. cerevisiae deletion strains, locus YOR316C, strain cot1, stronger effect = lower value 0.994 | S. cerevisiae deletion strains, locus YPL051W, strain arl3, stronger effect = lower value 0.975 | S. cerevisiae deletion strains, locus YPL055C, strain LGE1, stronger effect = lower value 0.99 | S. cerevisiae deletion strains, locus YPL078C, strain atp4, stronger effect = lower value 1 | S. cerevisiae deletion strains, locus YPL106C, strain sse1, stronger effect = lower value 1.03 | S. cerevisiae deletion strains, locus YPL240C, strain hsp82, stronger effect = lower value 0.995 | S. cerevisiae deletion strains, locus YPL241C, strain CIN2, stronger effect = lower value 1.02 | S. cerevisiae deletion strains, locus YPL256C, strain CLN2, stronger effect = lower value 1.01 | S. cerevisiae deletion strains, locus YPR119W, strain clb2, stronger effect = lower value 0.991 | S. cerevisiae deletion strains, locus YPR141C, strain kar3, stronger effect = lower value 0.996 | S. cerevisiae deletion strains, locus YPR163C, strain tif3, stronger effect = lower value 0.987 | S. cerevisiae deletion strains, locus YPR167C, strain met16, stronger effect = lower value 1 | S. cerevisiae deletion strains, strain wtn01, stronger effect = lower value 0.951 | S. cerevisiae strains, strain wild type, stronger effect = lower value 1.01
